Molecules are shown by their SMILES. About 83,000 compounds went through this panel and 20% of them were active in at least one assay; those are over-represented in the sample as a whole.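 Cells were grown in 96-well plates and exposed to the test compound at a single concentration for 48 hours; results are reported as percent growth, with values below 10 considered active.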 A number with no mark means an inactive call. Activity calls are given as the source filed them.

This test relates to UACC-62 melanoma. Briefly: NCI-60 one-dose screen, 48 h (100 = growth as untreated, 0 = no growth, -100 = all killed). Particulars: 10 µM unless noted. The protocol: Growth inhibition of the UACC-62 human tumor cell line is measured as a screen for anti-cancer activity. Cells are grown in 96 well plates and exposed to the test compound for 48 hours. Compounds are tested at a single concentration, which is 10^-5 M for most compounds. The reported endpoint is percent growth (GI% or GIPRCNT), where numbers from 0 - 100% represent growth inhibition, and numbers from -100% - 0 represent cell death. For example, a value of 40 represents 60% growth inhibition. A value of 0 means no net growth occurred over the course of the experiment. A value of -40 indicates 40% of cells at the beginning of the experiment died by the end of the experiment. A value of -100 means all cells are dead at the end of the experiment.
NCI-60 Human Tumor Cell Lines Screen was performed using the standard one-dose NCI protocol, which is described in more detail at https://dtp.cancer.gov/discovery_development/nci-60/default.htm.
Compounds with GIPRCNT values below 10 were considered active. Activity score was based on GIPRCNT using the following formula: […]
Score is 0 for GIPRCNT values of 100 or above, 50 for GIPRCNT values of 0, and 100 for GIPRCNT values of -100.
As to `Cc1cc(C)c(O)c(C(=O)CC(Br)C(=O)O)c1` (stereo not given), the growth was 95.7%.
Then `CC(=S)Nc1ccccc1`, with 96.8%; and `Cc1ncc(CO)c(C(=O)O)c1O`, with 97%; and `CC(C)Cn1cnc2c3ccccc3nc(NCn3nc(-c4cc(Cl)cc(Cl)c4Cl)oc3=S)c21`, with 90.1%.
In the case of `O=C(N/N=C1\SCC(=O)N1c1ccccc1)c1cc(-c2cc3ccccc3o2)nn1-c1ccccc1`, the growth is 134%.
Then `Cc1ccc2[nH]c3nc4cccnc4c(C)c3c2c1`, with 100%.
As to `Cc1cc2nc(-c3c(N)ncc(C#N)c3-c3ccc(Cl)cc3)[nH]c2cc1C`, the growth is 57.8%.
The value for `COc1ccc(-c2nnc(SCC(=O)Nc3ccc(C(=O)/C=C/c4ccccc4)cc3)o2)cc1OC` was 92.4%; that for `CCCCCCCCN(CCCCCCCC)CC(O)c1cc(-c2ccccc2)nc2ccc(OC)cc12` (stereo not given) was 52.5%.
On to `O=C(O)c1ccc(-c2nn(-c3ccc(C(=O)O)cc3)cc2/C=N/Nc2c(F)c(F)cc(F)c2F)cc1`, for which the growth is 106%.
For `O=C(O)c1cn(C2CC2)c2cc(N3CCN(C(=O)CSc4nc(NS(=O)(=O)c5ccccc5)cc(=O)[nH]4)CC3)c(F)cc2c1=O`, the growth was 83.8%.
Then `Cc1ccc[n+](CC(=O)c2cccc3ccccc23)c1`, with 111%.
Consider `CCOC(=O)c1noc2c1CCc1c-2cn(Cc2ccc(OC)cc2)c1-c1cc(OC)c(OC)c(OC)c1`, for which the growth was 22.4%.
The value for `Cn1c(I)c(C#C[Si](C)(C)C)c(=O)[nH]c1=O` was 11.8%.
The value for `O=C1C(SCCO)=C(SCCO)C(=O)N1c1ccc(-c2ccccc2)cc1` was 62.5%; that for `COc1cc(-c2nc3sc(C)cn3c2/C=C2\C(=O)Nc3ccccc32)c(Br)c(OC)c1OC` was 52.8%.
On to `Cc1c(F)cccc1NC(=O)c1sc2nc3c(cc2c1N)CCCCC3`, for which the growth is 27%.
Then `O=C1c2ccccc2OC=C(c2ccccc2)N1CCCCNc1ccc(F)cc1`, with 76.3%.
The value for `COc1ccc(-c2nn(-c3cccc(Cl)c3)cc2-c2cc(-c3ccc(Br)cc3)[nH]c(=O)c2C#N)cc1` was 88%; that for `OC[C@@H](O)C(O[C@@H]1O[C@H](CO)[C@H](O)[C@H](O)[C@H]1O)[C@H](O)[C@@H](O)CO` (stereo not given in full) was 99.1%.
Then `COc1ccc(NC(=O)Nc2ccc(-c3ccc(OC)c(OC)c3)nc2C)cc1`, with 59.9%; and `O=C1CCC(c2c(O)cc(O)c3c(=O)c(O)c(-c4ccc(O)c(O)c4)oc23)N1` (stereo not given), with 88.5%.
Turning to `COc1cc2c(cc1OCCCCC(=O)Nc1ccc(-c3nc4ccccc4s3)cc1)N=C[C@@H]1CCCN1C2=O`, the growth was -70.9% (active).
Then `S=c1n(CNc2ccc(Cl)nn2)nc(-c2cc(Cl)cc(Cl)c2Cl)n1/N=C/c1ccc(Cl)cc1`, with 90.4%.
The value for `O=C(Nc1ccc(-n2ccc3c(NC(=O)c4ccccc4)ncnc32)cc1)Nc1ccc(Cl)c(C(F)(F)F)c1` was 29.7%; that for `C=C1C(=O)O[C@H]2[C@H]1CC/C(COC(=O)c1cc(OC)c(OC)c(OC)c1)=C\CC[C@@]1(C)O[C@@H]21` was -50.7% (active).
The value for `CCOC(=O)C1=C(N)Oc2cc(OC)ccc2C1c1ccc(F)c(F)c1` (stereo not given) was 25.5%; that for `CCc1c(C)c2cc3c(c(C)c2oc1=O)OCC(=O)N3` was 69.6%; that for `O=C(CSc1nnc(-c2cc3c([nH]c4ccccc43)c(-c3cccc(O)c3)n2)n1-c1ccccc1)c1ccccc1` was 69.8%.
In the case of `Cn1c2ccccc2c2ssc(=S)c21`, the growth is 95.8%.
The value for `CCN(CC)CCN1C(=O)c2c(c3c4ccccc4[nH]c3c3[nH]c4ccccc4c23)C1=O` was 87.2%; that for `Cc1[nH]n(C(=O)c2ccncc2)c(=O)c1N=Nc1ccc(S(=O)(=O)Nc2ccncn2)cc1` was 98.8%.
Then `C=CC(=O)Nc1cccc(Nc2nc(Nc3ccc(OCCOC(F)F)cc3)ncc2F)c1`, with 24.1%; and `CC(C)NCC(O)COc1ccc(CC(N)=O)cc1` (stereo not given), with 107%.
With `CC(=O)N1N=C(CCC(=O)c2nc3ccc([N+](=O)[O-])cc3[nH]2)OC1c1ccc(O)cc1` (stereo not given), the growth is 105%.
The value for `O=C(c1cc(-c2ccc(Cl)cc2)nc2ccccc12)N1N=C(c2ccccc2)CC1c1cc(-c2ccccc2)nn1-c1ccccc1` (stereo not given) was 79.2%; that for `CCN(CC)CCNC(=O)c1c(C)[nH]c(/C=C2\C(=O)Nc3cc(NC(=O)NC(=O)c4ccc(OC)cc4F)ccc32)c1C` was 104%; that for `c1ccc(-c2nc3sc(C(c4ccccc4)c4ccccc4)nn3c2-c2ccccc2)cc1` was 89%.
As to `Clc1ccc2c(c1)nnn1c3ncccc3c(Br)c21`, the growth is 58.3%.
With `CCN(CC)CC(=O)Nc1c(C)cccc1C`, the growth is 105%.
